Assay outcomes deposited in PubChem BioAssay by National Center for Advancing Translational Sciences (NCATS).
BRCT PPI red: inhibitors of human BRCA1 BRCT-phosphoprotein interaction (red fluorophore). BRCT-phosphopeptide binding, red fluorescence polarization. Potency, µM (titrated, usually from 76.9 µM), without a hit: at the highest dose activity change, negative = inhibition, hits mostly inhibitors. actives 0.03% (n = 75,000); note: % is set by controls: 0 for no effect and ±100 for the full control effect
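Rhodamine-labelled pBACH1 10-mer (100 nM) bound to BRCT domain (100 nM) at pH 7.3; compounds incubated 12 min room temperature, polarization read. Free peptide defines full inhibition; unlabelled decapeptide titrated as control.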
Hsp90 Hop PPI: changes Hsp90-Hop TPR2A binding signal, up or down; AlphaScreen TPR2A-His6 binding biotin-Hsp90 C-terminal peptide; Potency, µM (titrated, usually from 57 µM), for the others: top-dose activity change, negative = inhibition; actives 0.44% (n = 71,000); active = well fitted curve in either direction with a large enough effect; inconclusive = small, poorly fitted or top-dose-only effect, or another doubt; note: potency is the fitted concentration of half-maximal effect; % is set by controls: 0 for no effect and ±100 for the full control effect
HEK293 cAMP cs: parental HEK293 cAMP activation (counter-screen); parental HEK293 CNG cAMP sensor, membrane potential fluorescence; Potency, µM (titrated, usually from 57.1 µM), for the others: top-dose activation, most hits filed as activators; actives 2.5% (n = 73,000); AID 938; note: potency is the fitted concentration of half-maximal effect; % of control where 0% means no effect; nearly all actives have a fitted effect of over 55% in size
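Counterscreen for endogenous-receptor signalling: CNG-channel HEK 293 cells report cAMP rise by membrane depolarization. After 60 min dye equilibration with 100 uM RO 20-1724, compounds incubated 30 min before bottom-read fluorescence at 590 nm.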
TsaE inh: displaces an ADP probe from E. coli YjeE (TsaE). purified YjeE enzyme, qHTS inhibition assay. Potency, µM. actives 0.05% (n = 71,000)
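Purified YjeE (10 uM) with BODIPY Texas Red-labeled ADP probe (2 uM); compounds pin-transferred, 15 min at room temperature. Binding inhibition read as decreased fluorescence polarization; ADP titration as control.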
BRCT PPI green: blocks human BRCA1 BRCT binding to phosphopeptide, green readout | BRCA1 BRCT-phosphopeptide binding, green fluorescence polarization | AID 875 | P38398 | actives 0.05% (n = 75,000) | Potency, µM (doses to about 76.9 µM), for inactives: top-dose activity change, negative = inhibition, usual class: inhibitors;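 note: potency is the fitted concentration of half-maximal effect; plate controls were peptide without protein for full effect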
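Fluorescence polarization: His-tagged BRCT (~35 kDa BRCA1 C-terminus, 250 nM) bound to 100 nM fluorescein-labeled phosphorylated 10-aa BACH1 peptide, pH 7.3 phosphate buffer with DTT and Tween 20. Compounds incubated 12 min at room temperature; inhibition read as lowered polarization.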
TSHR agonist: agonists of human thyroid stimulating hormone receptor; P16473; HEK293-CNG-TSHR cells (CNG channel as cAMP sensor), membrane potential dye, cAMP; Potency, µM (titrated, usually from 57.1 µM), for inactives: at the top dose activation, actives largely listed as activators; actives 0.48% (n = 73,000); active = well fitted activation curve with a large enough effect in the main read-out, with a control signal flat, not every such curve was filed as active; inconclusive = small, poorly fitted or top-dose-only effect, or a change in a side signal; inactive = no such curve, though single readings can be large or run the other way; % of control where 0% means no effect;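 note: the control signal comes from parental cells without the receptor; potency is the fitted concentration of half-maximal effect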
Target sequence (P16473 whole entry, looked up): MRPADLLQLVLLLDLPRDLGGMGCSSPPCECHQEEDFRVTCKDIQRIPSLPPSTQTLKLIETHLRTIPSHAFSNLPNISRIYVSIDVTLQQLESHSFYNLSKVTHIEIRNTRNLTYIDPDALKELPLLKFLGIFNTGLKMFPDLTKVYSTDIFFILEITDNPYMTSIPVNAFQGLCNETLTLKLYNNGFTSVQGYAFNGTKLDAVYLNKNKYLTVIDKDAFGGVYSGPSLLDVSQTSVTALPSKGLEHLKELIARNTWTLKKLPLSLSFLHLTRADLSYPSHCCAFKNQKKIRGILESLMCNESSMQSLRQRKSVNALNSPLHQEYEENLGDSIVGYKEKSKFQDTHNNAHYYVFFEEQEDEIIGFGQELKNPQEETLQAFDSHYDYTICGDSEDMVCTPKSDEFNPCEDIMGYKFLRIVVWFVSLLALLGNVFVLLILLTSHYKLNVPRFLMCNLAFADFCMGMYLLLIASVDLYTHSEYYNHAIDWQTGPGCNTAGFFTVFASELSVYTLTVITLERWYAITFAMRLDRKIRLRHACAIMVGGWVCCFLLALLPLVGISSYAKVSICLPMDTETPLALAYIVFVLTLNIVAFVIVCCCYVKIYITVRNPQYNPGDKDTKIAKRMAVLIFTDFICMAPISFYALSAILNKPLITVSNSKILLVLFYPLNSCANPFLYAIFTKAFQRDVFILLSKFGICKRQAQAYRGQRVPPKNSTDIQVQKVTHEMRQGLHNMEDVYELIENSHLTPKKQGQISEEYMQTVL
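cAMP rise detected as CNG-channel membrane depolarization by fluorescent dye (emission 590 nm), 30 min after compound, following 60 min dye loading containing 100 uM RO 20-1724 at room temperature. Cells: TSHR/CNG HEK 293, with parental CNG HEK 293 as control.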
* hit, by the source's call; i = inactive; ? = inconclusive; . = not tested or not shown; [ ] = another dose, or the depositor's remark. The list is not random: actives were taken first. Their share in the collection is about 3.3%. Unless noted, calls come from the whole dose curve; as a rule, active = well fitted curve in the direction sought with a large enough effect; inconclusive = small, poorly fitted or top-dose-only effect, or another doubt; inactive = no such curve, though single readings can be large; an effect the other way counts as inactive or inconclusive.

SMILES	BRCT PPI red	Hsp90 Hop PPI	HEK293 cAMP cs	TsaE inh	BRCT PPI green	TSHR agonist
COc1ccc2[nH]cc(CCNc3nc(-c4ccc(N(C)C)cc4)nc4ccccc34)c2c1	-2%	?	-38%	i	6%	?
O=C(NCc1ccco1)C1CCCN(S(=O)(=O)c2ccc(-n3cnnn3)cc2)C1 (configuration not stated)	0%	-5%	20µM*	i	-1%	?
Clc1ccc(OCc2nn3c(-c4ccco4)nnc3s2)cc1	-2%	0%	?	i	0%	?
CC1(C)Cc2c(C#N)c(OCC(=O)c3ccc(Cl)cc3)nc(-c3ccco3)c2CO1	-1%	0%	29%	i	-1%	.
O=c1c(-c2ccc(Cl)cc2)nc2cnc(N3CCOCC3)nc2n1CCc1ccccc1	-1%	-3%	?	i	0%	?
COCCNC(=O)c1ccc(Cc2nc3ccccc3[nH]2)cc1	-2%	.	-15%	.	-2%	0%
CC(C)CCSc1nc2c(c(=O)[nH]c(=O)n2C)n1CCc1ccccc1	0%	-2%	10µM*	i	-3%	?
COCCOC(=O)c1c(C)oc2ccc(OCc3cc(C(=O)OC)oc3C)cc12	1%	?	25µM*	i	0%	?
O=S(=O)(NCCNC/C=C\c1ccc(Br)cc1)c1cccc2cnccc12	-2%	-16%	17%	i	-1%	-37%
COc1ccc(Cc2ccc3[nH]c(=O)cc(C)c3c2)cc1S(=O)(=O)O	-1%[15.4 µM]	-5%[11 µM]	8%[11.4 µM]	i	-2%[15.4 µM]	-2%[11.4 µM]
CCC(c1nnnn1Cc1cccs1)N1CCN(c2nc3ccccc3s2)CC1 (configuration not stated)	0%	2%	32µM*	i	-1%	?
COc1ccc(C2C(=O)N(C3CCCCC3)CC(=O)N2Cc2ccc3c(c2)OCO3)cc1 (configuration not stated)	1%	0%	18%	i	-1%	26%
O=c1[nH]c(C(F)(F)F)nc2c1nnn2Cc1ccccc1F	-1%	2%	25µM*	i	3%	?
CCOC(=O)Cc1csc(NC(=O)COc2ccccc2)n1	0%	-4%	7%	i	-1%	8%
COc1ccc(CCNc2ncnc3c2oc2ccccc23)cc1OC	1%	0%	13µM*	i	-2%	?
O=c1cnc2cnc(Oc3cccc(Cl)c3)nc2n1CCc1ccccc1	0%	-11%	?	i	1%	?
CC(C)(C)NC(=O)C(c1ccncc1)N(Cc1cccs1)C(=O)Cn1nnc(-c2cccs2)n1 (configuration not stated)	-1%	-8%	20µM*	i	2%	?
Cc1cc(S(=O)(=O)Nc2ccccc2C(=O)O)ccc1F	-1%	.	1%	.	-2%	2%
COc1ccc(Cn2nnnc2C(CC(C)C)N2CCN(c3ccccc3)CC2)cc1 (configuration not stated)	-1%	1%	?	i	-1%	?
COC(=O)c1cc(CSc2nnc(NC3CCCCC3)s2)oc1C	1%	-4%	13µM*	i	-1%	?
Cc1occc1-c1nnc(SCC(=O)c2ccc(F)cc2)n1Cc1ccco1	0%	0%	-1%	i	0%	4%
CN(C)CCN1C(=O)CC[C@]2(C)C1=CC[C@@H]1[C@@H]2CC[C@]2(C)[C@H]1CC[C@]2(C)O	0%[15.4 µM]	-2%[11 µM]	-3%[11.4 µM]	i	0%[15.4 µM]	2%[11.4 µM]
COc1ncc2nc(-c3ccc(F)cc3)c(=O)n(-c3ccccc3)c2n1	-2%	1%	10%	i	-1%	13%
CCOCCO	1%	-1%	16%	i	-2%	-5%
CCOc1cc(C(=O)OCc2ccc(C(=O)OC)o2)cc(Br)c1OC	0%	14%	32µM*	i	-4%	?
SMILES	BRCT PPI red	Hsp90 Hop PPI	HEK293 cAMP cs	TsaE inh	BRCT PPI green	TSHR agonist
O=C(CSc1nnc(-c2ccco2)n1Cc1ccccc1)c1ccc(F)cc1	1%	-5%	25µM*	i	-2%	?
COC(=O)[C@@]1(Cc2ccccc2)[C@H]2c3cc(C(=O)N4CCCC4)n(Cc4cc(F)cc5c4OCOC5)c3C[C@H]2CN1C(=O)c1ccccc1	-1%	-4%	2.5µM*	i	0%	?
Clc1ccc(OCc2nn3c(C4CCCCC4)nnc3s2)c(Cl)c1	-2%	-1%	32µM*	i	0%	?
C=C(N(C)C)[C@]1(C)C[C@H]1[C@H](NC(=O)CNC(=O)OCc1ccccc1)c1ccccc1	-2%	-2%	16µM*	i	-3%	?
c1ccc(COn2nnc3ccccc32)c(COn2nnc3ccccc32)c1	0%	7%	25µM*	i	5%	?
CCOC(=O)N1CCN(C(=O)c2cnn3ccccc23)CC1	1%	-6%[2.3 µM]	10%	32µM*	0%	1%
N#CCCn1c(=O)c(-c2cccc(C#N)c2)nc2cnc(N3CCOCC3)nc21	0%	-4%	9%	i	-2%	-1%
Cn1c(C(=O)N(Cc2ccccc2)Cc2ccccn2)cc2sccc21	2%	-6%	16µM*	i	3%	?
CCn1c(SCC(=O)N2c3ccccc3Sc3ccccc32)nc2c1c(=O)n(C)c(=O)n2C	0%	1%	7%	i	-1%	20µM*
Nc1ncnc2c1nc(-c1ccccc1)n2[C@H]1O[C@@H](CO)[C@@H](O)[C@H]1O	0%[15.4 µM]	-2%[11 µM]	-4%[11.4 µM]	i	1%[15.4 µM]	6%[11.4 µM]
O=C(O)CSc1nnc(-c2ccccc2O)n1Cc1ccccc1	-1%	-2%	-6%	i	4%	1%
COc1ccccc1N1CCN(C(c2ccc(Cl)cc2)c2nnnn2C(C)(C)C)CC1 (configuration not stated)	0%	-8%	2µM*	i	-1%	?
Cc1nc2cnc(N3CCOCC3)nc2n(CCc2ccccc2)c1=O	-1%	5%	3.2µM*	i	-1%	?
CCCCn1c(SCc2ccc(Cl)cc2)nc2c1c(=O)[nH]c(=O)n2C	-1%	-3%	?	i	2%	?
COCCN(CC(=O)NC1CCCCC1)C(=O)CSc1nc2ccccc2o1	-1%	1%	?	i	-1%	?
O=C(Nc1ccccc1N1CCN(c2ccc(F)cc2)CC1)C1CCCCC1	2%	-2%	3.2µM*	i	-1%	?
